Laboratory results published in the supplement of paper PMC12350171.
Structures can show the parent of a compound that is named as a salt. Unmarked numbers belong to inactive results.

Key:
Details in all cases: 20 µM
P. vulgatus RND KO = assay: growth AUC normalised to DMSO control (median) (fraction of control); higher = less growth inhibition, active = hit call of the paper
Summary of the method: (§1)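 Area under the growth curve, calculated by the trapezoidal rule up to entry into stationary phase, was normalised to vehicle wells on the same plate. Strains had been passaged twice overnight without oxygen and then grown in mGAM in 96-well plates from OD578 0.01, each with an approved-drug library compound at 20 μM in 1% DMSO. OD578 was read hourly over 24 h in an anaerobic incubator, and the median of three biological replicates is given.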

P. vulgatus WT = assay: as above
Summary of the method: as §1

[1] = system: S. enterica typhimurium WT; assay: as above
Summary of the method: as §1

[2] = system: S. enterica typhimurium tolC KO; assay: as above
Summary of the method: as §1

[3] = system: Haemophilus parainfluenzae; assay: growth AUC normalised to DMSO control (fraction of control); higher = less growth inhibition, active = hit call of the paper
Summary of the method: (§2)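 Three biological replicates were carried out, with OD578 read hourly for 24 h. Before inoculation at a starting OD578 of 0.01, pathogens were passaged anaerobically twice; plates were pre-reduced mGAM containing 20 μM compound and 1% DMSO, sealed with breathable membranes, and the Haemophilus parainfluenzae medium carried added hemin and NAD. Area under each growth curve was calculated by the trapezoidal rule up to the exponential-to-stationary transition and normalised to DMSO controls on the same plate.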

[4] = system: Salmonella enterica typhimurium; assay: as above
Summary of the method: as §2

Shigella flexneri = assay: as above
Summary of the method: as §2

Vibrio cholerae = assay: as above
Summary of the method: as §2

[5] = system: Yersinia pseudotuberculosis; assay: as above
Summary of the method: as §2
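Throughout, for growth AUC normalised to DMSO control (median): active when median AUC fell below 0.1.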

| Structure (SMILES) | growth AUC normalised to DMSO control (P. vulgatus RND KO) | growth AUC normalised to DMSO control (P. vulgatus WT) | growth AUC normalised to DMSO control [1] | growth AUC normalised to DMSO control [2] | growth AUC normalised to DMSO control [3] | growth AUC normalised to DMSO control [4] | growth AUC normalised to DMSO control (Shigella flexneri) | growth AUC normalised to DMSO control (Vibrio cholerae) | growth AUC normalised to DMSO control [5] |
| --- | --- | --- | --- | --- | --- | --- | --- | --- | --- |
| c1ccc2c(c1)Nc1ccccc1S2 [Phenothiazine] | 1.01 | 1.01 | 0.972 | 0.945 | – | – | – | – | – |
| C[C@]12CCC(=O)C=C1CC[C@@H]1[C@@H]2C(=O)C[C@]2(C)C(=O)CC[C@@H]12 [Adrenosterone] | 0.986 | 1.02 | 1.01 | 0.992 | 1.01 | 0.996 | 1.01 | 1 | 0.993 |
| CC[C@@H](C(=O)[C@@H](C)[C@@H](O)[C@H](C)[C@@H]1O[C@@H]([C@@H](CC)C(=O)O)CC[C@@H]1C)[C@H]1O[C@]2(C=C[C@@H](O)[C@]3(CC[C@@](C)([C@H]4CC[C@](O)(CC)[C@H](C)O4)O3)O2)[C@H](C)C[C@@H]1C [Salinomycin sodium] | 0.00978 (active) | 0.00987 (active) | 1.01 | 0.781 | – | – | – | – | – |
| O=C(O[C@H]1C[N+]2(CCCOc3ccccc3)CCC1CC2)C(O)(c1cccs1)c1cccs1 [Aclidinium bromide] | 1 | 1 | 1.01 | 1 | – | – | – | – | – |
| C=C[C@H]1CN2CC[C@H]1C[C@H]2[C@H](OC(=O)OCC)c1ccnc2ccc(OC)cc12 [Quinine ethyl carbonate] | 1.01 | 1 | 0.996 | 0.969 | – | – | – | – | – |
| C[C@]12CCC(=O)C(O)=C1CC[C@@H]1[C@@H]2CC[C@]2(C)C(=O)CC[C@@H]12 [Formestane] | 0.976 | 0.982 | 0.997 | 0.927 | 1.01 | 1.03 | 1 | 1.01 | 0.997 |
| O=C(NCNC(=O)NC1C(=O)NC(=O)N1CO)NC1C(=O)NC(=O)N1CO (configuration not stated) [Imidurea] | 0.991 | 1.01 | 0.998 | 0.996 | 0.992 | 1 | 0.995 | 1.01 | 1 |
| CCCC[N+]1(C)[C@@H]2C[C@@H](OC(=O)[C@H](CO)c3ccccc3)C[C@H]1[C@@H]1O[C@@H]12 (some centres not stated) [N-Butylscopolammonium bromide] | 1 | 1 | 1 | 0.995 | 1 | 1 | 0.993 | 1.01 | 1.02 |
| CCCCCC[C@H]1C(=O)O[C@H](C)[C@H](NC(=O)c2cccc(NC=O)c2O)C(=O)O[C@@H](C)[C@@H]1OC(=O)CC(C)C [Antimycin A] | 1.03 | 1.05 | 1.01 | 1.01 | – | – | – | – | – |
| CN1C(=O)COc2c(C(=O)NC3CN4CCC3CC4)cc(Cl)cc21 (configuration not stated) [Azasetron hydrochloride] | 1.02 | 1.04 | 1.01 | 1.01 | – | – | – | – | – |
| C[C@]12CC[C@H](O)C[C@@H]1CC[C@@H]1[C@@H]2CC[C@]2(C)C(=O)CC[C@@H]12 [Epiandrosterone] | 1 | 1.03 | 1 | 0.951 | 1 | 0.987 | 0.99 | 1.19 | 0.997 |
| N#Cc1nn(-c2c(Cl)cc(C(F)(F)F)cc2Cl)c(N)c1[S+]([O-])C(F)(F)F (configuration not stated) [Fipronil] | 0.985 | 0.906 | 1.01 | 0.903 | – | – | – | – | – |
| CCC(COC(=O)c1cc(OC)c(OC)c(OC)c1)(c1ccccc1)N(C)C (configuration not stated) [Trimebutine] | 1 | 1.01 | 1 | 0.936 | – | – | – | – | – |
| NC(=O)CN1CC(O)CC1=O (configuration not stated) [Oxiracetam] | 1.02 | 1.03 | 1 | 0.955 | – | – | – | – | – |
| O=C(CCCN1CCC2(CC1)C(=O)NCN2c1ccccc1)c1ccc(F)cc1 [Spiperone] | 0.98 | 0.988 | 0.995 | 0.979 | 0.953 | 0.978 | 0.978 | 0.917 | 0.985 |
| COC[C@@H](NC(C)=O)C(=O)NCc1ccccc1 [Lacosamide] | 0.998 | 1 | 0.987 | 1 | – | – | – | – | – |
| Nc1nc(N)nc(NC2CC2)n1 [Cyromazine] | 0.998 | 1.01 | 1 | 0.988 | – | – | – | – | – |
| CC(C)(C)NCC(O)c1ccccc1Cl (configuration not stated) [Tulobuterol Hydrochloride] | 1.01 | 1 | 0.995 | 0.989 | – | – | – | – | – |
| C[C@]12C/C(=C/O)C(=O)C[C@@H]1CC[C@@H]1[C@@H]2CC[C@@]2(C)[C@H]1CC[C@]2(C)O [Oxymetholone] | 0.918 | 1 | 1.01 | 0.956 | – | – | – | – | – |
| C[N+]12CCC(CC1)C(OC(=O)C(O)(c1ccccc1)c1ccccc1)C2 (configuration not stated) [Clidinium bromide] | 1.03 | 0.999 | 1.02 | 0.997 | 0.998 | 0.969 | 0.975 | 0.99 | 0.999 |
| CN1CCN(C(=O)OC2c3nccnc3C(=O)N2c2ccc(Cl)cn2)CC1 (configuration not stated) [Zopiclone] | 0.999 | 1.01 | 0.994 | 0.999 | 1.01 | 0.996 | 1 | 0.998 | 0.996 |
| C[C@]12CC[C@H](O)CC1=CC[C@@H]1[C@@H]2CC[C@]2(C)C(=O)CC[C@@H]12 [Prasterone] | 0.995 | 0.994 | 1.01 | 0.942 | – | – | – | – | – |
| CC(N)C(O)c1ccccc1 (configuration not stated) [Phenylpropanolamine hydrochloride] | 1.03 | 1.02 | 1.01 | 1.01 | 1.07 | – | 1.03 | 1.01 | 0.972 |
| Nc1ccncc1 [Dalfampridine] | 1 | 1.03 | 1.02 | 0.995 | – | – | – | – | – |
| C=CC[C@]1(O)CC[C@H]2[C@@H]3CCC4=CCCC[C@@H]4[C@H]3CC[C@@]21C [Allylestrenol] | 0.959 | 0.925 | 1.02 | 1.01 | – | – | – | – | – |
| C#C[C@]1(O)C=C[C@H]2[C@@H]3CCC4=CC(=O)CC[C@@H]4[C@H]3CC[C@@]21CC [Gestodene] | 0.978 | 0.978 | 0.997 | 0.995 | – | – | – | – | – |
| C[C@]12CC[C@@H]3c4ccc(OC(=O)N(CCCl)CCCl)cc4CC[C@H]3[C@@H]1CC[C@@H]2O [Estramustine] | 0.982 | 0.984 | 1 | 0.968 | – | – | – | – | – |
